Measurements reported in the supplement of paper PMC10849652.
Of roughly 8,800 targets only a part is listed; those with a hit were picked by preference. About 0.5% of all pairs of compound and target were hits.

Experiments:
Assay in all cases: log2 fold change, soluble protein after heating vs DMSO (PISA); higher = thermal stabilisation; K562 lysate, 10 uM; active = over 0.2 and 3.5 SD of the protein, either way, in both replicates (recomputed)
vemurafenib = compound: CCCS(=O)(=O)Nc1ccc(F)c(C(=O)c2c[nH]c3ncc(-c4ccc(Cl)cc4)cc23)c1F [vemurafenib]
Outline: (§1)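 Following dounce homogenisation of K562 pellets in PBS pH 7.4 with 1 mM MgCl2, crude extract at 1 mg/mL protein was incubated for 30 min with 10 μM compound. Aliquots were then heated for 3 min over 48°C-58°C and pooled, NP-40 was added to 0.5% at 4°C, and soluble protein was recovered as the supernatant at 21,000xg for 90 min. Channel-sum-equalised TMTpro 16plex LC-MS/MS quantified this protein. Each value, from duplicates, is a log-two fold change in thermal stability relative to solvent controls.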

[1] = compound: CCCS(=O)(=O)Nc1ccc(F)c(C(=O)c2c[nH]c3ncc(Cl)cc23)c1F
Outline: as §1

barasertib = compound: CCN(CCCOc1ccc2c(Nc3cc(CC(=O)Nc4cccc(F)c4)[nH]n3)ncnc2c1)CCOP(=O)(O)O [barasertib]
Outline: as §1

[2] = compound: CC[C@@H]1C(=O)N(C)c2cnc(Nc3ccc(C(=O)NC4CCN(C)CC4)cc3OC)nc2N1C1CCCC1
Outline: as §1

volasertib = compound: CC[C@@H]1C(=O)N(C)c2cnc(Nc3ccc(C(=O)N[C@H]4CC[C@H](N5CCN(CC6CC6)CC5)CC4)cc3OC)nc2N1C(C)C [volasertib]
Outline: as §1

[3] = compound: CCn1c(C(=O)N(C2CC2)C2CC2)cc2c3c(ncn3C)c(Nc3cc(C)n(C)n3)nc21
Outline: as §1

[4] = compound: CCn1cc(-c2ccnc3[nH]c(-c4cccc(CN(C)C)c4)cc23)c(-c2ccc(NC(=O)N(C)C)cc2)n1
Outline: as §1

[5] = compound: CN1CCC(CNc2ccc3ncc(-c4cccc(OC(F)(F)F)c4)n3n2)CC1
Outline: as §1

saracatinib = compound: CN1CCN(CCOc2cc(OC3CCOCC3)c3c(Nc4c(Cl)ccc5c4OCO5)ncnc3c2)CC1 [saracatinib]
Outline: as §1

sotrastaurin = compound: CN1CCN(c2nc(C3=C(c4c[nH]c5ccccc45)C(=O)NC3=O)c3ccccc3n2)CC1 [sotrastaurin]
Outline: as §1

Measured: log2 fold change

CDC45 isoform 3 (UniProt O75419)
inactive: vemurafenib 0.009 | [1] 0.042 | barasertib -0.015 | [2] -0.05 | volasertib -0.017 | [3] -0.05 | [4] -0.096 | [5] -0.04 | saracatinib 0.007 | sotrastaurin 0.027

CASC4 (UniProt Q6P4E1)
inactive: vemurafenib 0 | [1] 0.02 | barasertib -0.02 | [2] 0.009 | volasertib 0.017 | [3] 0.022 | [4] -0.05 | [5] -0.008 | saracatinib -0.003 | sotrastaurin -0.004

CASP6 (UniProt P55212)
inactive: vemurafenib 0.006 | [1] -0.012 | barasertib -0.071 | [2] 0.018 | volasertib -0.017 | [3] 0.025 | [4] 0.242 | [5] 0.013 | saracatinib -0.004 | sotrastaurin -0.016

CHAF1A (UniProt Q13111)
Sequence of UniProt Q13111 (Q13111 whole entry, looked up): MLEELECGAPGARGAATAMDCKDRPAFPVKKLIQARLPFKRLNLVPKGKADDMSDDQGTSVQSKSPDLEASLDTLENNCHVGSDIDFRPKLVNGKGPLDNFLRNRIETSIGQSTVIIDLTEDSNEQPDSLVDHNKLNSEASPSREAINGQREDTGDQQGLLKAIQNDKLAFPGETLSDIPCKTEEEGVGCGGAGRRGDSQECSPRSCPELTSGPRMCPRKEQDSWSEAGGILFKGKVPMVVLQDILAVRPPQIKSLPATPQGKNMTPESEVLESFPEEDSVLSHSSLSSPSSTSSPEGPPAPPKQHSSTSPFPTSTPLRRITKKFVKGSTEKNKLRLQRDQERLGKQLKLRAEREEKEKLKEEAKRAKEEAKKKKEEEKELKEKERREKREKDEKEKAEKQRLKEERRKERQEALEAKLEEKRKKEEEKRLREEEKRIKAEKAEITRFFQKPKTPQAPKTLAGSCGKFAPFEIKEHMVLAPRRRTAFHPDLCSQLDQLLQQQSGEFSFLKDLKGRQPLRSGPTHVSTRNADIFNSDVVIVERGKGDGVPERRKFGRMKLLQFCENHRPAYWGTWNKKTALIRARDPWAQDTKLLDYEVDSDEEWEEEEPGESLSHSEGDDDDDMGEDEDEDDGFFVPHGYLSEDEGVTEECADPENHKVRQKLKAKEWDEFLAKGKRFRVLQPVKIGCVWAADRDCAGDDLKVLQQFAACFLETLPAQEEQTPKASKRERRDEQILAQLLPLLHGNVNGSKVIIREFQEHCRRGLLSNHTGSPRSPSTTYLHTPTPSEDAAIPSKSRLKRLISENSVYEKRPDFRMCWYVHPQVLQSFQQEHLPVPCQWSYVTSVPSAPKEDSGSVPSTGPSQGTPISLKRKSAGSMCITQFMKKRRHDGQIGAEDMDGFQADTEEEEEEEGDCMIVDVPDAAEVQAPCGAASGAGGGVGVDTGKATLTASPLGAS
inactive: vemurafenib 0.005 | [1] 0.005 | barasertib 0.006 | [2] 0.029 | volasertib 0.003 | [3] -0.009 | [4] 0.029 | [5] 0.004 | saracatinib 0.038 | sotrastaurin -0.016

BUB1B isoform 3 (UniProt O60566)
inactive: vemurafenib 0.024 | [1] 0.024 | barasertib 0.03 | [2] -0.012 | volasertib -0.014 | [3] 0.01 | [4] 0.13 | [5] -0.05 | saracatinib -0.006 | sotrastaurin 0.009

CAMKK2 (UniProt Q96RR4)
inactive: vemurafenib -0.07 | [1] -0.026 | barasertib 0.003 | [2] 0.176 | volasertib 0.075 | [3] 0.057 | [4] 0.003 | [5] 0.002 | saracatinib -0.017 | sotrastaurin 0.069

C3 (UniProt P01024)
inactive: vemurafenib -0.02 | [1] 0.042 | barasertib 0.059 | [2] 0.07 | volasertib 0.009 | [3] -0.096 | [4] -0.134 | [5] 0.039 | saracatinib 0.001 | sotrastaurin 0.014

CELF2 isoform 3 (UniProt O95319)
Sequence of UniProt O95319 (O95319 whole entry, looked up): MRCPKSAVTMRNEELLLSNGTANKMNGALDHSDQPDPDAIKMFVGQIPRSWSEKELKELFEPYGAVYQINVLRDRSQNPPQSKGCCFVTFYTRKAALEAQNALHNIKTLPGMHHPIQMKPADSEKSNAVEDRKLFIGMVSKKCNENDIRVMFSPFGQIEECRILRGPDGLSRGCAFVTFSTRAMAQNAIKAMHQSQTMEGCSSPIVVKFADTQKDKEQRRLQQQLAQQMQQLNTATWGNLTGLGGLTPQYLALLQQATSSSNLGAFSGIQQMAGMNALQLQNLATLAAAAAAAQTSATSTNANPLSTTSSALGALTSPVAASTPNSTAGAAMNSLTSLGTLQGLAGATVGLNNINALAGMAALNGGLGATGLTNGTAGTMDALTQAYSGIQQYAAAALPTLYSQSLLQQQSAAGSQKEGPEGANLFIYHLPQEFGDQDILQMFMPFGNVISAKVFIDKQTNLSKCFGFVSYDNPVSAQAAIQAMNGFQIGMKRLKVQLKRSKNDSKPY
inactive: vemurafenib 0.082 | [1] 0.013 | barasertib 0.031 | [2] 0.096 | volasertib -0.05 | [3] 0.001 | [4] 0.074 | [5] -0.095 | saracatinib 0.021 | sotrastaurin -0.023

AURKAIP1 (UniProt Q9NWT8)
inactive: vemurafenib 0.043 | [1] -0.124 | barasertib 0.055 | [2] 0.071 | volasertib 0.043 | [3] -0.129 | [4] -0.027 | [5] 0.129 | saracatinib 0.023 | sotrastaurin -0.055

BAG4 (UniProt O95429)
Sequence of UniProt O95429 (O95429 whole entry, looked up): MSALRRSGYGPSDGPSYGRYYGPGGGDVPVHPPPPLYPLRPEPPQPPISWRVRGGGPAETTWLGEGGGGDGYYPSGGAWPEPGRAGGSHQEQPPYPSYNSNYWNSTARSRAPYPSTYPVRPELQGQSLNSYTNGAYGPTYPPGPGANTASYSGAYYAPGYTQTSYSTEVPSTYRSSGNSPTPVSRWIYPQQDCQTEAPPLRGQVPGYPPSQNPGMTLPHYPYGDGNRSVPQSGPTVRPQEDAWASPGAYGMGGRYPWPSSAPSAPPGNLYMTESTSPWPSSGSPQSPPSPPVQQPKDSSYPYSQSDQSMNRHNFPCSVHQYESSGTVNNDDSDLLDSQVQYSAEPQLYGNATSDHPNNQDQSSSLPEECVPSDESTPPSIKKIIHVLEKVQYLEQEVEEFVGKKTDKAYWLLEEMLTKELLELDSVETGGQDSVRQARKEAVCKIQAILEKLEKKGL
inactive: vemurafenib -0.055 | [1] 0 | barasertib 0.048 | [2] 0.004 | volasertib -0.003 | [3] 0.036 | [4] -0.037 | [5] 0.102 | saracatinib 0.018 | sotrastaurin -0.043

CDK1 (UniProt P06493)
inactive: vemurafenib 0.012 | [1] -0.017 | barasertib -0.029 | [2] -0.041 | volasertib -0.037 | [3] -0.006 | [4] -0.056 | [5] -0.049 | saracatinib 0.016 | sotrastaurin -0.002

CCNB2 (UniProt O95067)
Sequence of UniProt O95067 (O95067 whole entry, looked up): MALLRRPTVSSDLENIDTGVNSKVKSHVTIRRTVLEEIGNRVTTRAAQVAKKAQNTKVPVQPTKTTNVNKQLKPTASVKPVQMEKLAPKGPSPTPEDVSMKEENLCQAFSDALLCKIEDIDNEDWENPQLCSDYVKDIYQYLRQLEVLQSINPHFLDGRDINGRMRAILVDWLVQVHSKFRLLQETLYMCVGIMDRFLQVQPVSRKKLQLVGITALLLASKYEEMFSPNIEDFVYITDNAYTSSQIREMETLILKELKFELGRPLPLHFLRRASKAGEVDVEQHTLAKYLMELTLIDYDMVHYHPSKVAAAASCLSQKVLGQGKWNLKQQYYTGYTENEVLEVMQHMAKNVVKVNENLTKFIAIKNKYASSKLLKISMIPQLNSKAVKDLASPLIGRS
inactive: vemurafenib 0.04 | [1] -0.008 | barasertib 0.06 | [2] 0.037 | volasertib -0.072 | [3] -0.059 | [4] -0.085 | [5] 0.011 | saracatinib 0.038 | sotrastaurin 0.078

BRD4 (UniProt O60885)
inactive: vemurafenib 0.049 | [1] 0.016 | barasertib -0.007 | [3] -0.008 | [4] -0.007 | [5] 0.037 | saracatinib -0.025 | sotrastaurin -0.012
active: [2] 0.538 | volasertib 0.217

CANX isoform 2 (UniProt P27824)
Sequence of UniProt P27824 (P27824 whole entry, looked up): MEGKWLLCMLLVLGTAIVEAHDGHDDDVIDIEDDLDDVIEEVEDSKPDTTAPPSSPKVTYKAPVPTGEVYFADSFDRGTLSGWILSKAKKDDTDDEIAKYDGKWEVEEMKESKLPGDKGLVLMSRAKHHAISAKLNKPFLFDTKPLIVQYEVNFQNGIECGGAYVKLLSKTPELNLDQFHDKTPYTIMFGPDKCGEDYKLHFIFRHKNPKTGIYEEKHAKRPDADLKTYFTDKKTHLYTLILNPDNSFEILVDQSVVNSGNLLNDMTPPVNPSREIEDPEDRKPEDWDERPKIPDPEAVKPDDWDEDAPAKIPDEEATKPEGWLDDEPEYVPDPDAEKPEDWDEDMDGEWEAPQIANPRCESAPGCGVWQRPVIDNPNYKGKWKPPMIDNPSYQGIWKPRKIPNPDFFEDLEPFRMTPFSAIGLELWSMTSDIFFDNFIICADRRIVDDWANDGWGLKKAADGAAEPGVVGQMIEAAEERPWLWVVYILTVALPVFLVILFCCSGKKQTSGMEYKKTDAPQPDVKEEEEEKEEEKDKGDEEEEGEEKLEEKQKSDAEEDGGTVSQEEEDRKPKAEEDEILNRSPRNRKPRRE
inactive: vemurafenib 0.015 | [1] -0.012 | barasertib -0.015 | [2] 0.061 | volasertib 0.033 | [3] -0.014 | [4] -0.074 | [5] 0.034 | saracatinib 0.001 | sotrastaurin 0.036

C12orf45 (UniProt Q8N5I9)
Sequence of UniProt Q8N5I9 (Q8N5I9 whole entry, looked up): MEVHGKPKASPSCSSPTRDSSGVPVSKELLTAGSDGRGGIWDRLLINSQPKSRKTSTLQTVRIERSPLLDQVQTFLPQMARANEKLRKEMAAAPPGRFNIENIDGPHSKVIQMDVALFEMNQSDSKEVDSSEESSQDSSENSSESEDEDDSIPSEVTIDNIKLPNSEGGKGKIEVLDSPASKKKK
inactive: vemurafenib -0.015 | [1] -0.017 | barasertib -0.022 | [2] 0.009 | volasertib 0.008 | [3] 0.023 | [4] -0.243 | [5] 0.116 | saracatinib -0.022 | sotrastaurin -0.026

CCNH (UniProt P51946)
Sequence of UniProt P51946 (P51946 whole entry, looked up): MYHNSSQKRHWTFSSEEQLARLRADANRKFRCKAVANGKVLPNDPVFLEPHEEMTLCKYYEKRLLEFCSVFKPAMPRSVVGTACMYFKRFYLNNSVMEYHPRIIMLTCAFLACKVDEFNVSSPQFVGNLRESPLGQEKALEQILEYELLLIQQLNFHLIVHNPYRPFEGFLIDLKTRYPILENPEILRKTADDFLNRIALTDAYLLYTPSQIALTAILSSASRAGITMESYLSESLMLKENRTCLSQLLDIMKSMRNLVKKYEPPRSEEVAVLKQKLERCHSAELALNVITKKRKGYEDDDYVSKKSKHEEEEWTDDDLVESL
inactive: vemurafenib -0.025 | [1] 0.001 | barasertib -0.035 | [2] 0.036 | volasertib 0.003 | [3] -0.034 | [4] 0.054 | [5] -0.062 | saracatinib -0.036 | sotrastaurin 0.033

CBX1 (UniProt P83916)
Sequence of UniProt P83916 (P83916 whole entry, looked up): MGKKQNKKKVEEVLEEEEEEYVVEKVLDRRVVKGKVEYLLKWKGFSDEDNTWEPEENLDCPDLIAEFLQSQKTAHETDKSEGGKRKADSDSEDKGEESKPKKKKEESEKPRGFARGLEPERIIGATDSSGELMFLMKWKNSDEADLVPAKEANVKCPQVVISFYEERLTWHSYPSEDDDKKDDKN
inactive: vemurafenib 0.001 | [1] 0.015 | barasertib -0.075 | [2] 0.028 | volasertib 0.01 | [3] 0.006 | [5] -0.111 | saracatinib -0.003 | sotrastaurin 0.038
active: [4] 0.301

CDS2 (UniProt O95674)
Sequence of UniProt O95674 (O95674 whole entry, looked up): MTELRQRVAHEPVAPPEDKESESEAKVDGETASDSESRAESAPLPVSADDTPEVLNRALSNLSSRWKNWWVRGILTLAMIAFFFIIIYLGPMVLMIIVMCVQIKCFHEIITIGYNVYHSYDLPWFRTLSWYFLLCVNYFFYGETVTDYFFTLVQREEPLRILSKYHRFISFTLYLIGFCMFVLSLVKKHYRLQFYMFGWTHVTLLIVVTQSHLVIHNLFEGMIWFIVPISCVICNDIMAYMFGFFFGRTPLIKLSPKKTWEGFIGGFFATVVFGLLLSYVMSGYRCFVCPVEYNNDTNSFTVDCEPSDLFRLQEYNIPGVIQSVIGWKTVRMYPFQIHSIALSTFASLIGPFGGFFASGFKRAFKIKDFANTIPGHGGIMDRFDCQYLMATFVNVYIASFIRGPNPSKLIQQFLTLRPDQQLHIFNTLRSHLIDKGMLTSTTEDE
inactive: vemurafenib 0.09 | [1] 0.041 | barasertib 0.027 | [2] 0.026 | volasertib 0.005 | [3] -0.006 | [4] 0.015 | [5] 0.004 | saracatinib -0.053 | sotrastaurin 0.037

CELF1 isoform 4 (UniProt Q92879)
inactive: vemurafenib 0.024 | [1] 0.014 | barasertib 0.03 | [2] -0.044 | volasertib -0.133 | [3] 0.012 | [4] 0.08 | [5] -0.08 | saracatinib 0.035 | sotrastaurin 0.054

ATG4B (UniProt Q9Y4P1)
inactive: vemurafenib 0.036 | [1] 0.04 | barasertib 0.047 | [2] 0.012 | volasertib -0.05 | [3] 0.008 | [4] 0.148 | [5] -0.105 | saracatinib 0.043 | sotrastaurin 0.039

ATR (UniProt Q13535)
inactive: vemurafenib 0.059 | [1] 0.013 | barasertib 0 | [2] 0.017 | volasertib -0.13 | [3] 0.018 | [4] -0.307 | [5] 0.337 | saracatinib 0.018 | sotrastaurin 0.081

C2CD5 isoform 3 (UniProt Q86YS7)
inactive: vemurafenib 0.068 | [1] 0.022 | barasertib 0.049 | [2] 0.062 | volasertib -0.025 | [3] -0.069 | [5] 0.162 | saracatinib 0.058 | sotrastaurin -0.023
active: [4] -0.309

BCKDHB (UniProt P21953)
Sequence of UniProt P21953 (P21953 whole entry, looked up): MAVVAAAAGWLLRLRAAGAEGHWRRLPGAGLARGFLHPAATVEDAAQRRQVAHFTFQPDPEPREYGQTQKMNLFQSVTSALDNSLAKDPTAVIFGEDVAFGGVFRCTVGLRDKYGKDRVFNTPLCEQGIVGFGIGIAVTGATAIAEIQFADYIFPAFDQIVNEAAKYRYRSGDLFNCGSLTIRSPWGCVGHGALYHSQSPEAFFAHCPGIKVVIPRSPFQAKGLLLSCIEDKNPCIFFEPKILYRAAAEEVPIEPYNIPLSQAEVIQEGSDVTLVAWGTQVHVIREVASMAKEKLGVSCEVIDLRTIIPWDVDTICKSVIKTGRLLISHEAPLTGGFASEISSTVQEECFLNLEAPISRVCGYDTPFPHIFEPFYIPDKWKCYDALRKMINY
inactive: vemurafenib 0.068 | [1] 0.032 | barasertib 0.065 | [2] -0.102 | volasertib -0.079 | [3] -0.064 | [4] 0.022 | [5] -0.02 | saracatinib -0.012 | sotrastaurin 0.129

CAMK2G isoform 8 (UniProt Q13555)
active: sotrastaurin 0.345
inactive: vemurafenib 0.067 | [1] -0.03 | barasertib 0.058 | [2] 0.102 | volasertib -0.033 | [3] -0.079 | [4] -0.001 | [5] 0.022 | saracatinib 0.086

CCDC85B (UniProt Q15834)
Sequence of UniProt Q15834 (Q15834 whole entry, looked up): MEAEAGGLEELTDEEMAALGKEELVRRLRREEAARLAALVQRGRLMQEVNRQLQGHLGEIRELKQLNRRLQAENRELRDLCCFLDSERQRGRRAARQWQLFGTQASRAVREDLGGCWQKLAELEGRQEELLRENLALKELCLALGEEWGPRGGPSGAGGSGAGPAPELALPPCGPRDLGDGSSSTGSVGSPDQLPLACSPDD
inactive: vemurafenib -0.317 | [1] 0.04 | barasertib -0.047 | [2] 0.086 | volasertib 0.345 | [3] 0.007 | [4] 0.126 | [5] -0.01 | saracatinib 0.163 | sotrastaurin -0.035

CDK2 (UniProt P24941)
inactive: vemurafenib -0.012 | [1] 0.012 | barasertib -0.01 | [2] -0.059 | volasertib -0.025 | [3] 0.008 | [4] -0.055 | [5] 0.167 | saracatinib -0.017 | sotrastaurin 0.09

CENPQ (UniProt Q7L2Z9)
Sequence of UniProt Q7L2Z9 (Q7L2Z9 whole entry, looked up): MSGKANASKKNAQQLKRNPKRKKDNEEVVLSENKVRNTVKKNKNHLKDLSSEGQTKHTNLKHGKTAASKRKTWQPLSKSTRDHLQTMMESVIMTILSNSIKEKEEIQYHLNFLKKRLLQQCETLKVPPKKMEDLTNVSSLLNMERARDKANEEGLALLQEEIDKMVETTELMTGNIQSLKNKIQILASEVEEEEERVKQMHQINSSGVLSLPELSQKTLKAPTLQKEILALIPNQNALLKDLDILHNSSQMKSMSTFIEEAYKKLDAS
active: [4] -0.44
inactive: vemurafenib 0.069 | [1] -0.167 | barasertib 0.038 | [2] -0.023 | volasertib -0.115 | [3] -0.084 | [5] 0.095 | saracatinib 0.033 | sotrastaurin 0.023
